# Source: PMC7862700, “An all-to-all approach to the identification of sequence-specific readers for epigenetic DNA modifications on cytosine”
# Experiments:
# Test in all cases: DAPPL (digital affinity profiling via proximity ligation, sequencing); 10 mM Tris-HCl pH 7.5, 50 mM NaCl, 1 mM DTT, 4% glycerol, room temperature, 30 min; GST-TFs on glutathione beads, 16-mer random dsDNA library, 0.1% formaldehyde crosslink after washing; high values mean tight binding
# FEV = target: T1, FEV (Homo sapiens, UniProt Q99581 1-238); settings: protein: recombinant; tags: N-terminal GST; dsDNA, one strand shown
# T1 sequence: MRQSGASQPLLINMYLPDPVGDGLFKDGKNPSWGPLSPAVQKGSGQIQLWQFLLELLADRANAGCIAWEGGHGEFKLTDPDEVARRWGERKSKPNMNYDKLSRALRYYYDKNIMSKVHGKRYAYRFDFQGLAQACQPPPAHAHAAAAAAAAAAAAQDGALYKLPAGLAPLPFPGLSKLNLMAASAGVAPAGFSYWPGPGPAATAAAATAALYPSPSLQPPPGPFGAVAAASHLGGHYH
# How it was run: (§1)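 Beads coated with glutathione captured GST-fused human transcription factors that had been expressed in yeast, and the factors were then given DNA barcodes and pooled with a tag-only sample. The pools were incubated with 200 nmole of a random double-stranded 16-mer DNA library in Tris/NaCl/DTT/glycerol buffer for 30 min at room temperature, washed, crosslinked with 0.1% formaldehyde and proximity-ligated with BsaI/T4 ligase at 37 °C for 1 h. PCR amplification and Illumina NextSeq500 sequencing came last. Binding signal is each hexamer's read frequency for a factor divided by its frequency for the tag-only sample.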
# ETV5 = ETV5 (Homo sapiens, UniProt P41161 1-510); settings: protein: recombinant; tags: N-terminal GST; dsDNA, one strand shown
# Sequence of ETV5 (P41161 whole entry): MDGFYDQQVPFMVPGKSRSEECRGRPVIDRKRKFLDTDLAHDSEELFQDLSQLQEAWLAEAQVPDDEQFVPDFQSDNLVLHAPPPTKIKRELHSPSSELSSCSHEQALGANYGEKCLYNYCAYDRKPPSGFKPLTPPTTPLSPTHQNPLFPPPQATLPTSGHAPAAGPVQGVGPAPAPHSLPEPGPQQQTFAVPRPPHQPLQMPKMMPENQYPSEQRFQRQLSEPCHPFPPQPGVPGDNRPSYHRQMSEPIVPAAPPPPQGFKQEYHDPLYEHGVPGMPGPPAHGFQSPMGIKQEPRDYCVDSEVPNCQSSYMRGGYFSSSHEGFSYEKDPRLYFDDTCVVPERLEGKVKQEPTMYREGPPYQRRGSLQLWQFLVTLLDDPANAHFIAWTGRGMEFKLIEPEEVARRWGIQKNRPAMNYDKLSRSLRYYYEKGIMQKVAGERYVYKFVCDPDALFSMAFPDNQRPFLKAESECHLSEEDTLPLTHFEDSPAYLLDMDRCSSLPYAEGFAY
# How it was run: as §1
# HSF1 = HSF1 (Homo sapiens, UniProt Q00613 1-529); settings: protein: recombinant; tags: N-terminal GST; chain copies: 3; dsDNA, one strand shown
# Sequence of HSF1 (Q00613 whole entry): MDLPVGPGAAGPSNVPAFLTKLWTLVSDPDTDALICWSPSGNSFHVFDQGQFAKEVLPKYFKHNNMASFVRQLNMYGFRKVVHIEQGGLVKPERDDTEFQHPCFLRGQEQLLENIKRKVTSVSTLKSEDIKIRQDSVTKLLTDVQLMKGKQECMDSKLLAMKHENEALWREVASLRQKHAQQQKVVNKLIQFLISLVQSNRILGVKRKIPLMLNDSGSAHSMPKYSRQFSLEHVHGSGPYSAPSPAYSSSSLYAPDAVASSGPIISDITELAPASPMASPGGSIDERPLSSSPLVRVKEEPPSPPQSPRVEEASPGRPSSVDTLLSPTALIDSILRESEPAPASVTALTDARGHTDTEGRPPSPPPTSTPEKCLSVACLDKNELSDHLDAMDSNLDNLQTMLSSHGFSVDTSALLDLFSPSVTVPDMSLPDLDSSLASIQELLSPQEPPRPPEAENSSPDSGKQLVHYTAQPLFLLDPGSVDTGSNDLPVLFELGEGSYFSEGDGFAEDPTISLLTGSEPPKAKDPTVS
# How it was run: as §1
# SPIC = target: T2, SPIC (Homo sapiens, UniProt Q8N5J4 1-248); settings: protein: recombinant; tags: N-terminal GST; dsDNA, one strand shown
# T2 sequence: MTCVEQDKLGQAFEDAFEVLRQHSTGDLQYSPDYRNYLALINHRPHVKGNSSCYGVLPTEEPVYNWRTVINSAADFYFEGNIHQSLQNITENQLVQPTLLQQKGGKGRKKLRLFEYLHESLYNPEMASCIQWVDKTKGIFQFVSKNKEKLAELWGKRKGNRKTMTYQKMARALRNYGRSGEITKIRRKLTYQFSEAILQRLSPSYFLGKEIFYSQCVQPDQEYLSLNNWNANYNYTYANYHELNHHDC
# How it was run: as §1
# ELF4 = ELF4 (Homo sapiens, UniProt Q99607 1-663); settings: protein: recombinant; tags: N-terminal GST; dsDNA, one strand shown
# Sequence of ELF4 (Q99607 whole entry): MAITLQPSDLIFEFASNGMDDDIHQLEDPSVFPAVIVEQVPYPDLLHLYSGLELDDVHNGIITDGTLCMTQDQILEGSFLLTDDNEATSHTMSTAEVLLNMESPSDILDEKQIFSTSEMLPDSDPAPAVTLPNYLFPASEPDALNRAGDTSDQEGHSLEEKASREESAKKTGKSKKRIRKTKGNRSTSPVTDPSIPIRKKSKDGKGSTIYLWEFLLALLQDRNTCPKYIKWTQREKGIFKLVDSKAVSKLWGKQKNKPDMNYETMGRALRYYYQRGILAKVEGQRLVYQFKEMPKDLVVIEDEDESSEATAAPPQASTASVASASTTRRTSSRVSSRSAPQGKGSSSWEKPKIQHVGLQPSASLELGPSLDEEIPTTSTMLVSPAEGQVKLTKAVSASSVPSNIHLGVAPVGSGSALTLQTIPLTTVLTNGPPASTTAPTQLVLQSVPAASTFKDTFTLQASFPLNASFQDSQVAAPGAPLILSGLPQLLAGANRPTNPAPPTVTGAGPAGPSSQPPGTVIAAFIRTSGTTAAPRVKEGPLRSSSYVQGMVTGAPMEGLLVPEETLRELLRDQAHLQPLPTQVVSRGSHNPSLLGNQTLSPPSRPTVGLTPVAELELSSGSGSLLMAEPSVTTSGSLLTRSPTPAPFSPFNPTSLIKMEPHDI
# How it was run: as §1
# ELK4 = target: T3, ELK4 (Homo sapiens, UniProt P28324-2 1-405); settings: protein: recombinant; tags: N-terminal GST; dsDNA, one strand shown
# T3 sequence: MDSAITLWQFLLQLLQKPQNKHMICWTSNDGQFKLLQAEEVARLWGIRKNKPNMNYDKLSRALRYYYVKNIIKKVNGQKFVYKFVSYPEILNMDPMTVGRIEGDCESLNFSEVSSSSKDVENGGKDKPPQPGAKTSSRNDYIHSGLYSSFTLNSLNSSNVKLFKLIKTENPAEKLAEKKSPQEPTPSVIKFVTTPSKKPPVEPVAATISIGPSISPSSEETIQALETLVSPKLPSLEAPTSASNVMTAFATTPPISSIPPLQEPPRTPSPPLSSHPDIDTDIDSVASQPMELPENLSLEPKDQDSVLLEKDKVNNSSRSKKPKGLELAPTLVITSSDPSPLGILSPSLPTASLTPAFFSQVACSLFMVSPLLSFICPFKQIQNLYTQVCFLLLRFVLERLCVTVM
# How it was run: as §1
# ETV2 = target: T4, ETV2 (Homo sapiens, UniProt O00321 1-342); settings: protein: recombinant; tags: N-terminal GST; dsDNA, one strand shown
# T4 sequence: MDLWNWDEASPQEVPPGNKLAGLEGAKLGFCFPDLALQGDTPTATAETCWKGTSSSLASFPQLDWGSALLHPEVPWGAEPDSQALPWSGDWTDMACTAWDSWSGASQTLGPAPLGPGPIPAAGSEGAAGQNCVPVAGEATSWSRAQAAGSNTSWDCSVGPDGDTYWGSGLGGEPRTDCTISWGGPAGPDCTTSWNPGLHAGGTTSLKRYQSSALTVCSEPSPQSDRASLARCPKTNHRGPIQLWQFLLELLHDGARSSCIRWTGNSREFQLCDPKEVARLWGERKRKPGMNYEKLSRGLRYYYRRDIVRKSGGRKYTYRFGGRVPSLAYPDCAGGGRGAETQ
# How it was run: as §1
# ELF3 = target: T5, ELF3 (Homo sapiens, UniProt P78545 1-371); settings: protein: recombinant; tags: N-terminal GST; dsDNA, one strand shown
# T5 sequence: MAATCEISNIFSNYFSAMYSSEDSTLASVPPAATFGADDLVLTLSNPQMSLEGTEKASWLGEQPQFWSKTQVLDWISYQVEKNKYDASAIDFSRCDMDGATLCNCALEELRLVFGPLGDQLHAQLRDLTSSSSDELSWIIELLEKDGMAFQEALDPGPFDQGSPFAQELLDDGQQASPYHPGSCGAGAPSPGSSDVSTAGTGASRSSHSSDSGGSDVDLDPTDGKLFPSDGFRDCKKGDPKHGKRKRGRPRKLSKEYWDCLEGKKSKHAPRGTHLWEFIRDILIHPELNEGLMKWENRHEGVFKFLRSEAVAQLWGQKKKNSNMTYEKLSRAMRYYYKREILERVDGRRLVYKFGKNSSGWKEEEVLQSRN
# How it was run: as §1
# CRX = CRX (Homo sapiens, UniProt O43186 1-299); settings: protein: recombinant; tags: N-terminal GST; dsDNA, one strand shown
# Sequence of CRX (O43186 whole entry): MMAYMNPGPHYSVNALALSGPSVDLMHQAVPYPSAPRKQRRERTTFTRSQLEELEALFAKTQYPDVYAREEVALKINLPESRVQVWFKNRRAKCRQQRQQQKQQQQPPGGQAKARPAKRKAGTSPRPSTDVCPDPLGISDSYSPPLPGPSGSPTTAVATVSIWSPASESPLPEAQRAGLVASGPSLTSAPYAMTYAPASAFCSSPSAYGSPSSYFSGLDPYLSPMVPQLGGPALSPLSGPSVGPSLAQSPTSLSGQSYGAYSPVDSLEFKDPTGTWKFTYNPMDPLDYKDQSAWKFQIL
# How it was run: as §1
# ETV1 = ETV1 (Homo sapiens, UniProt P50549 1-477); settings: protein: recombinant; tags: N-terminal GST; dsDNA, one strand shown
# Sequence of ETV1 (P50549 whole entry): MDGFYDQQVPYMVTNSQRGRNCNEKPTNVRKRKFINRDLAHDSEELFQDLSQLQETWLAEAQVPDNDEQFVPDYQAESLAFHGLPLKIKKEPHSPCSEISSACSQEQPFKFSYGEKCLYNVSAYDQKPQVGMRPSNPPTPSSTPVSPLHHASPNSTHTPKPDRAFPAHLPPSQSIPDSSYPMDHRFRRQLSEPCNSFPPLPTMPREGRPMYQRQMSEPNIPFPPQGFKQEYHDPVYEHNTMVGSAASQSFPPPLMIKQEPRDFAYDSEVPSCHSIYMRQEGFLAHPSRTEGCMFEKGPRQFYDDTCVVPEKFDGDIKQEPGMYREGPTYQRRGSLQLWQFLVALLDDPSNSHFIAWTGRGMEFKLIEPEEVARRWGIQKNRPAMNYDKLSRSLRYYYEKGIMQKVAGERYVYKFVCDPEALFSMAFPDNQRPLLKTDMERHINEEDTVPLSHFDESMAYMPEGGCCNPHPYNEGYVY
# How it was run: as §1
# ERF = target: T6, ERF (Homo sapiens, UniProt P50548 1-548); settings: protein: recombinant; tags: N-terminal GST; dsDNA, one strand shown
# T6 sequence: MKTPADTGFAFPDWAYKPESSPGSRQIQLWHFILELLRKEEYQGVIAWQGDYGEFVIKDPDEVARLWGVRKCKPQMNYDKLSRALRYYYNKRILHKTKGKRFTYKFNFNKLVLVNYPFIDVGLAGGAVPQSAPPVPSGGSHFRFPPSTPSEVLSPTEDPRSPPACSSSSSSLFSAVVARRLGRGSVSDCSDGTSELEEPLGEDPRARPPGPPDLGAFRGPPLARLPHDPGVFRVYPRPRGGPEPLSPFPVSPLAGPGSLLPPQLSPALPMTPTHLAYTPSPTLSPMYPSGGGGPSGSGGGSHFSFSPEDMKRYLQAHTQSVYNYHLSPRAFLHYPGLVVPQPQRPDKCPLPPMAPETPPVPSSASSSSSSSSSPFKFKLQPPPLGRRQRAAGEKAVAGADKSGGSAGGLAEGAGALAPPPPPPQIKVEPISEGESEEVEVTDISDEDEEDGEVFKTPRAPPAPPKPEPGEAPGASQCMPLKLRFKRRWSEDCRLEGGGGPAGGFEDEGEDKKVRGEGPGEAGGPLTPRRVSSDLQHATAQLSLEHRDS
# How it was run: as §1
# ETV3L = target: T7, ETV3L (Homo sapiens, UniProt Q6ZN32 1-361); settings: protein: recombinant; tags: N-terminal GST; dsDNA, one strand shown
# T7 sequence: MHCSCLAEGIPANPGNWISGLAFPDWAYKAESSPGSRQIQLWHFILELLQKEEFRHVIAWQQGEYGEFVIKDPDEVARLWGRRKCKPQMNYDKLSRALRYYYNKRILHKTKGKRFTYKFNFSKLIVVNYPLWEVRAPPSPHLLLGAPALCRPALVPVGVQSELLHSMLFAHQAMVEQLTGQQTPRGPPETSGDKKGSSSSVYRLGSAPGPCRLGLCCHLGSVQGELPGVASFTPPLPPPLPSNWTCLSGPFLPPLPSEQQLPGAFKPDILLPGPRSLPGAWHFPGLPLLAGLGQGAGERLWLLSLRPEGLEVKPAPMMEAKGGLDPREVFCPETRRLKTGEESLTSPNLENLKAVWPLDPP
# How it was run: as §1
# ETS2 = target: T8, ETS2 (Homo sapiens, UniProt P15036 1-469); settings: protein: recombinant; tags: N-terminal GST; dsDNA, one strand shown
# T8 sequence: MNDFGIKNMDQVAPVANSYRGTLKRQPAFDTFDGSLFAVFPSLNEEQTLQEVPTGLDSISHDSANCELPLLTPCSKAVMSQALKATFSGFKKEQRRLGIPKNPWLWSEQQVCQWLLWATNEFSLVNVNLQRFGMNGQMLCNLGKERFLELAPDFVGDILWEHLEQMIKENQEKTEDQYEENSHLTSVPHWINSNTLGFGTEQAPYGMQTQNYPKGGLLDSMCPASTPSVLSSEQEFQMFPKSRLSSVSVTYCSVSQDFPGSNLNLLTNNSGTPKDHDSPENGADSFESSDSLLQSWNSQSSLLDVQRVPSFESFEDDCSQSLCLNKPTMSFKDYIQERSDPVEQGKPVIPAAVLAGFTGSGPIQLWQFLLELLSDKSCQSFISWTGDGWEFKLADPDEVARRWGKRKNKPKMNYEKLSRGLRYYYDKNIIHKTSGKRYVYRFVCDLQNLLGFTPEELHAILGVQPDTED
# How it was run: as §1
# SPDEF = target: T9, SPDEF (Homo sapiens, UniProt O95238 1-335); settings: protein: recombinant; tags: N-terminal GST; dsDNA, one strand shown
# T9 sequence: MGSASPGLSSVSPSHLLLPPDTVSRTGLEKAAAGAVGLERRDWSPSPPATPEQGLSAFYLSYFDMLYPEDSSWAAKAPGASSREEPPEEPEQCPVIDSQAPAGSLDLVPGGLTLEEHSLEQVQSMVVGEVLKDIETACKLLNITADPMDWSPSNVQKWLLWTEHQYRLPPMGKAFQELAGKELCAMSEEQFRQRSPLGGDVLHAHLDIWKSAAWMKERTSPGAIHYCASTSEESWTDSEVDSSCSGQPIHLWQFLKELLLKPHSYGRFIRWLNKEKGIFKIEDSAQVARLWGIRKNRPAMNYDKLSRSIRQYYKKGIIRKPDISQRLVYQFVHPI
# How it was run: as §1
# ETV7 = target: T10, ETV7 (Homo sapiens, UniProt Q9Y603 1-341); settings: protein: recombinant; tags: N-terminal GST; dsDNA, one strand shown
# T10 sequence: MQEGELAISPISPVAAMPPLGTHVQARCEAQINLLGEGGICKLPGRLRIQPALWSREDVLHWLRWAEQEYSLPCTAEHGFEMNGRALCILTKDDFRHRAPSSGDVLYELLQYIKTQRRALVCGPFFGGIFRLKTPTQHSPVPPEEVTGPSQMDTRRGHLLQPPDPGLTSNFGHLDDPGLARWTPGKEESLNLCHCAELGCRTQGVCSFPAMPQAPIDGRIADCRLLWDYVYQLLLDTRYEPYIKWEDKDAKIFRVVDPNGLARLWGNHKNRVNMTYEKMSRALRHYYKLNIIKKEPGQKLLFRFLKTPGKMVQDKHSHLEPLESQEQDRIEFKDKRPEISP
# How it was run: as §1
# ELF5 = target: T11, ELF5 (Homo sapiens, UniProt Q9UKW6-2 1-255); settings: protein: recombinant; tags: N-terminal GST; dsDNA, one strand shown
# T11 sequence: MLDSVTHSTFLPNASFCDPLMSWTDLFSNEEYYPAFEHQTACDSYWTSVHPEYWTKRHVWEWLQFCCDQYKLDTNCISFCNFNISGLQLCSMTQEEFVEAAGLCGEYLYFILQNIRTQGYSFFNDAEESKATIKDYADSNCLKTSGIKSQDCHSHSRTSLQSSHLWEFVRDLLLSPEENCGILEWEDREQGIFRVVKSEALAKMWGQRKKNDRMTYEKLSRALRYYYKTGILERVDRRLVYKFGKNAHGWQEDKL
# How it was run: as §1
# ETV3 = target: T12, ETV3 (Homo sapiens, UniProt P41162-2 1-143); settings: protein: recombinant; tags: N-terminal GST; dsDNA, one strand shown
# T12 sequence: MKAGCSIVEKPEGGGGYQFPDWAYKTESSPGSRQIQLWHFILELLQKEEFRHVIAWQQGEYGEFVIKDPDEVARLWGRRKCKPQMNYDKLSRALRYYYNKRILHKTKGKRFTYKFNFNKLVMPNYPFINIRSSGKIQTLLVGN
# How it was run: as §1
# ETV6 = ETV6 (Homo sapiens, UniProt P41212 1-452); settings: protein: recombinant; tags: N-terminal GST; dsDNA, one strand shown
# Sequence of ETV6 (P41212 whole entry): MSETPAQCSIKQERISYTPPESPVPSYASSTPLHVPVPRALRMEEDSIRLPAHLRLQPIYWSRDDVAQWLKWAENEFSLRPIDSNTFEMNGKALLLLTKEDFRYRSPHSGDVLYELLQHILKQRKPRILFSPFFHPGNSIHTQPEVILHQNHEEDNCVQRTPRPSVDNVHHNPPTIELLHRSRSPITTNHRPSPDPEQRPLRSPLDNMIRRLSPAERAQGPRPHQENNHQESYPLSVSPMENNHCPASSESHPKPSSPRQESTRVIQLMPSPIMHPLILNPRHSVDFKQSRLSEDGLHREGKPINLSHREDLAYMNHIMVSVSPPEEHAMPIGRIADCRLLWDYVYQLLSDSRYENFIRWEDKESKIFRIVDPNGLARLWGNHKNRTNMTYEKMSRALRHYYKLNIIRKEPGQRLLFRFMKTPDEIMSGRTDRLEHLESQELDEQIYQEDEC
# How it was run: as §1
sequence,measurement,setting,value
CCTTCG,binding signal,FEV,"1.38 fold enrichment (6-mer frequency, TF over GST control)"
same,binding signal,ETV5,"1.3 fold enrichment (6-mer frequency, TF over GST control)"
same,binding signal,HSF1,"1.88 fold enrichment (6-mer frequency, TF over GST control)"
same,binding signal,SPIC,"1.31 fold enrichment (6-mer frequency, TF over GST control)"
same,binding signal,ELF4,"1.39 fold enrichment (6-mer frequency, TF over GST control)"
same,binding signal,ELK4,"1.34 fold enrichment (6-mer frequency, TF over GST control)"
same,binding signal,ETV2,"1.39 fold enrichment (6-mer frequency, TF over GST control)"
same,binding signal,ELF3,"1.28 fold enrichment (6-mer frequency, TF over GST control)"
same,binding signal,CRX,"1.28 fold enrichment (6-mer frequency, TF over GST control)"
same,binding signal,ETV1,"1.5 fold enrichment (6-mer frequency, TF over GST control)"
same,binding signal,ERF,"1.36 fold enrichment (6-mer frequency, TF over GST control)"
same,binding signal,ETV3L,"1.36 fold enrichment (6-mer frequency, TF over GST control)"
same,binding signal,ETS2,"1.3 fold enrichment (6-mer frequency, TF over GST control)"
same,binding signal,SPDEF,"1.33 fold enrichment (6-mer frequency, TF over GST control)"
same,binding signal,ETV7,"1.38 fold enrichment (6-mer frequency, TF over GST control)"
same,binding signal,ELF5,"1.24 fold enrichment (6-mer frequency, TF over GST control)"
same,binding signal,ETV3,"1.12 fold enrichment (6-mer frequency, TF over GST control)"
same,binding signal,ETV6,"1.31 fold enrichment (6-mer frequency, TF over GST control)"
